Assay results from PubChem BioAssay AID1347420 (Sanford-Burnham Center for Chemical Genomics, 2020).
The campaign covered roughly 1,300 compounds. About 980 (75%) were called active. Not shown: some 4% with an inconclusive outcome. The list shows a part of the results.

Target: Sulfhydryl oxidase 1 (Homo sapiens) (UniProt O00391)
Assay: QSOX1 enzyme inhibitors, primary screen, biochemical, HyperBlu H2O2 luminescence, HTS (AID 1347420); note: values above 100% were filed as inconclusive
Conditions: recombinant QSOX1, HyperBlu H2O2 luminescence; at 12.5 µM; active compounds read high; active = any value above zero

Sulfhydryl oxidase 1 (Homo sapiens), sequence (O00391 whole entry, looked up): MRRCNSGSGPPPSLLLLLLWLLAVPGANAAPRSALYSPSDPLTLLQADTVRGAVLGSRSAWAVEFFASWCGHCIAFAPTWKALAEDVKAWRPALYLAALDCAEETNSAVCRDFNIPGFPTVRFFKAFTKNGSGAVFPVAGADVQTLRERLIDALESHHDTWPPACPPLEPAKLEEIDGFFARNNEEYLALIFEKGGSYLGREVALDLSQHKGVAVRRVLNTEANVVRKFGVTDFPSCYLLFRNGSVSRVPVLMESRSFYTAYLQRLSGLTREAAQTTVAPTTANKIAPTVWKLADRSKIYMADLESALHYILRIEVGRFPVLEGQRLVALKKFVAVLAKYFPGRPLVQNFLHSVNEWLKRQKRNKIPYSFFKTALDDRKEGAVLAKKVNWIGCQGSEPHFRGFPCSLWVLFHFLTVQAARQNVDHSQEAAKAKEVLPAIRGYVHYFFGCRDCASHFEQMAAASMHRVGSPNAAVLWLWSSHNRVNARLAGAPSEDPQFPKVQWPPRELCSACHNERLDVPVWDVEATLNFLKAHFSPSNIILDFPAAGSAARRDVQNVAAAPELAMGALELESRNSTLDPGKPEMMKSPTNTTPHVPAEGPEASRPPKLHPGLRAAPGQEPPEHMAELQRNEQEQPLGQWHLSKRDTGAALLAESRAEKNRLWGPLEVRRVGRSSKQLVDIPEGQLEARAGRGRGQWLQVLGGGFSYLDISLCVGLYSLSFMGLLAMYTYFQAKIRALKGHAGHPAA

inhibition, active:
CC(C)C(=O)Nc1ccc([N+](=O)[O-])c(C(F)(F)F)c1 4.7%
COc1cccc2c1[C@@H]1CN(CCCCn3c(=O)[nH]c4c(sc5ncc(-c6ccccc6)nc54)c3=O)C[C@@H]1CO2 47%
CCOC(=O)N1CCC(=C2c3ccc(Cl)cc3CCc3cccnc32)CC1 13.2%
COC(=O)[C@H](NC(=O)c1cc(-c2ccccc2)nc2ccccc12)c1ccccc1 4.2%
NC1CCN(O)C1=O (centres undefined) 30%
O=c1c(-c2ccc(O)cc2)coc2cc(O)cc(O)c12 33.2%
COc1ccccc1N1CCN(CCCCN2C(=O)c3ccccc3C2=O)CC1 2%
Cc1cn([C@H]2C=C[C@@H](CO)O2)c(=O)[nH]c1=O 21.2%
COc1ccc(CCN(C)CCc2ccc(OC)c(OC)c2)cc1OC 8%
COCCCC/C(=N\OCCN)c1ccc(C(F)(F)F)cc1 9.6%
CCN(CC)CC(=O)Nc1c(C)cccc1C 6.5%
C=C[C@H]1CN2CC[C@@H]1C[C@@H]2[C@H](O)c1ccnc2ccc(OC)cc12 4.7%
COc1cc2nc(N3CCN(C(=O)OCc4ccccc4)C(C(=O)NC(C)(C)C)C3)nc(N)c2cc1OC (centres undefined) 0.6%
CO[C@@]1(NC(=O)CSCC#N)C(=O)N2C(C(=O)O)=C(CSc3nnnn3C)CS[C@@H]21 10%
CCOC(=O)C1=C(C)NC(C)=C(C(=O)OC)C1c1cccc(Cl)c1Cl (centres undefined) 6.3%
CCOC(=O)c1cnc2c(cnn2CC)c1NN=C(C)C 19.1%
NC(=O)CNCCC(c1ccccc1)c1ccccc1 1.3%
N#CC(C#N)=C(N)/C(C#N)=C/c1ccc(O)cc1 85.4%
CCn1cc(C(=O)O)c(=O)c2cc(F)c(N3CCNC(C)C3)c(F)c21 (centres undefined) 12.8%
NS(=O)(=O)c1cc2c(cc1Cl)NC=NS2(=O)=O 4.3%
C[C@H]1c2cccc(O)c2C(O)=C2C(=O)[C@]3(O)C(O)=C(C(N)=O)C(=O)[C@@H](N(C)C)[C@@H]3[C@@H](O)[C@@H]21 39.9%
CCOC(=O)N1CCN(/[N+]([O-])=N/Oc2ccc([N+](=O)[O-])cc2[N+](=O)[O-])CC1 73.3%
O=C1N(c2ccccc2)c2ccccc2C1(Cc1ccncc1)Cc1ccncc1 7.6%
Nc1ncnc2c1ncn2C1CCCC1 12.4%
Clc1cccc(Cl)c1NC1=NCCN1 7.2%
Cc1ccc(=O)n(-c2ccccc2)c1 2.4%
O=C1NC(c2cccc([N+](=O)[O-])c2)=CCN1c1ccccc1O 24.8%
COc1cc2nc(N3CCN(C(=O)C4COc5ccccc5O4)CC3)nc(N)c2cc1OC (centres undefined) 11.9%
CC(C)(Oc1ccc(CCNC(=O)c2ccc(Cl)cc2)cc1)C(=O)O 5.4%
CCCc1c(OCCCOc2ccc(OCC(=O)O)cc2)ccc(C(C)=O)c1O 17.6%
N[C@@H](Cc1c[nH]c2ccccc12)C(=O)O 3.4%
O=C1NCc2c1c1c3ccccc3[nH]c1c1[nH]c3ccccc3c21 13.3%
COc1ccc(C2CNC(=O)C2)cc1OC1CCCC1 (centres undefined) 5.2%
COc1ccccc1N1CCN(CCN2C(=O)CC3(CCCC3)CC2=O)CC1 61.3%
CCCCCC[C@@H]([C@@H](C)O)n1cnc2c(N)ncnc21 7.4%
COc1cccc(C(=O)NCCN2CCN(c3ccc(Cl)cc3)CC2)c1 45.7%
O=Nc1ccc2oc(=O)ccc2c1 85%
C=CCN1CCc2c(cc(O)c(O)c2Cl)C(c2ccccc2)C1 (centres undefined) 84.4%
OCc1ccc(-c2nn(Cc3ccccc3)c3ccccc23)o1 0.6%
CCN1CCC[C@H]1CNC(=O)c1c(O)c(Cl)cc(Cl)c1OC 14.4%
O=C(O)CCc1ccc(NCc2cccc(Oc3ccccc3)c2)cc1 41.7%
O=c1n(CCCN2CCN(c3cccc(Cl)c3)CC2)nc2ccccn12 45.2%
Nc1nc2c(cnn2CCc2ccccc2)c2nc(-c3ccco3)nn12 17%
NC(C(=O)N[C@@H]1C(=O)N2C(C(=O)O)=C(Cl)CS[C@H]12)c1ccccc1 (some centres undefined) 23.8%
O=C1Nc2ccc(I)cc2/C1=C/c1cc(Br)c(O)c(Br)c1 97.8%
O=C(O)/C(=C/c1c(C(=O)O)[nH]c2cc(Cl)cc(Cl)c12)c1ccccc1 12.3%
CC(C)N(CCC(=O)c1ccc2ccccc2c1)Cc1ccccc1 5.9%
O=C1CCC(N2C(=O)c3ccccc3C2=O)C(=O)N1 (centres undefined) 3%
NS(=O)(=O)c1cc2c(cc1Cl)NCNS2(=O)=O 9.5%
Cc1cccc(C)c1OCC(N)C(C)C (centres undefined) 15.4%
N[C@H](CO)C(=O)O 6.6%
CC(=O)N[C@H](C(=O)O)C(C)(C)SN=O 10.5%
c1ccc(C(NCc2cccnc2)(c2ccccc2)c2ccccc2)cc1 2.5%
CCc1ccc2c(-c3cccc(Cl)c3)nc(=O)n(CC)c2n1 20%
COc1cc([C@@H]2c3cc4c(cc3[C@H](O)C3COC(=O)[C@@H]32)OCO4)cc(OC)c1OC (some centres undefined) 10.7%
O=C(O)c1cccnc1C(=O)O 5.1%

inhibition, inactive:
CCN(CC)c1ncnc2c1ncn2[C@@H]1O[C@H](COP(=O)(O)OP(=O)(O)C(Br)(Br)P(=O)(O)O)[C@@H](O)[C@H]1O -3%
CC(C)(C(=O)O)c1ccc(C(O)CCCN2CCC(C(O)(c3ccccc3)c3ccccc3)CC2)cc1 (centres undefined) -4.1%
CN1Cc2c(N)cccc2C(c2ccccc2)C1 (centres undefined) -2.6%
c1ccc(C2CN3CCSC3=N2)cc1 (centres undefined) -12.3%
CCn1cc(C(=O)O)c(=O)c2cc3c(cc21)OCO3 -7.6%
C[C@H](NC(CCc1ccccc1)C(=O)O)C(=O)N1CCC[C@H]1C(=O)O (some centres undefined) -5.7%
CCC1C(=O)OCC1Cc1cncn1C (centres undefined) -0.2%
N[C@@H](Cc1cnc[nH]1)C(=O)O -5.8%
CCCCC[C@H](CC(=O)NO)C(=O)N[C@H](C(=O)N1CCC[C@H]1CO)C(C)C -27.8%
CCCCCCC(=O)OC1CC(C)(C)NC(C)(C)C1 -7.9%
CC(=O)[C@H]1CC[C+]2C3CC=C4C[C@@H](OS(=O)(=O)[O-])CC[C@]4(C)C3CC[C@@]21C (some centres undefined) -11.2%
CCN(CC)CCCC(C)Nc1c2ccc(Cl)cc2nc2ccc(OC)cc12 (centres undefined) -13%
COc1cc(Cc2cnc(N)nc2N)cc(OC)c1OC -13.7%
